According to ChEMBL document CHEMBL3988442, “University of Dundee, Small-Polar-MMV Screening Library” (2021):

What follows are compounds tested against T1, Aspartate--tRNA(Asp/Asn) ligase (Mycobacterium tuberculosis (strain ATCC 25618 / H37Rv)) (UniProt P9WFW3) (assay: Assay for Asp RNA synthetase-1 from Mycobacterium tuberculosis). Conditions: 30 µM.
T1 sequence (whole entry): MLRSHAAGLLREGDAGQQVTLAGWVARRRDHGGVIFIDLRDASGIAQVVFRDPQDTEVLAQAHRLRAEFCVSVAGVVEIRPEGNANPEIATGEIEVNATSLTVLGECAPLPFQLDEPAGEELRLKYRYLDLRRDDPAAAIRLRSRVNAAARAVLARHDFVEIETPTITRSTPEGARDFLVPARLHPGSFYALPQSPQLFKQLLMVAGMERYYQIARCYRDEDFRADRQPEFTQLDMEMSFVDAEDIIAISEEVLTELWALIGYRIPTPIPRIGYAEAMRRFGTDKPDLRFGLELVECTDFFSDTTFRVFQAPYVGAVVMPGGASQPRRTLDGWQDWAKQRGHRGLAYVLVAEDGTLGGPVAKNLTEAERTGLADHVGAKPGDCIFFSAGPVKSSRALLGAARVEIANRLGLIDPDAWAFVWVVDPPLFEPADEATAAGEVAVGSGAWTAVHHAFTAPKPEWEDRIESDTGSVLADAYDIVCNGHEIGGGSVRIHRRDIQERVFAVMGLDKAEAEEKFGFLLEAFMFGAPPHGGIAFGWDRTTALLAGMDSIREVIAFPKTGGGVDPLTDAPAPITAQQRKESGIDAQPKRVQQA
Assay type: functional
Parameters: scale not given: in the data most compounds retested in dose-response had high values

SMILES	Percent Effect
COCCN1CCN(C(=O)C2CC=CC2)Cc2cccnc21	-1.63%
Cc1cccc(-c2[nH]ncc2CNCC2CCN(CC(C)O)CC2)c1 (stereo not given)	4.15%
O=C(Cc1ccccc1F)N1C[C@@H]2COC[C@]2(COc2cccnc2)C1	6.28%
Cc1nnc(NC(=O)NCc2cccnc2N(C)C)s1	-2.76%
COCc1nc(CNC2CCSCC2)no1	-4%
Cc1nc([C@@H]2C[C@@H]3CCN(C(=O)c4occc4C)C[C@H]3O2)no1	10.9%
CCn1cc(CN2CCCn3nc(CNC(=O)C4CCC4)cc3C2)cn1	4.07%
Cc1ccc(C(=O)N2CCN(CCC(C)(C)C)CC2)c(=O)[nH]1	-4.54%
Cc1oc(C)c(C(=O)NCc2cccc(NC(=O)CN(C)C)c2)c1C	-5.4%
CN(CC(=O)N1CCCC1Cn1cccn1)C1CC1 (stereo not given)	-2.14%
CCn1ccnc1CN1CCCN(C(=O)c2sccc2C#N)CC1	1.71%
Cc1cc(CN2CC[C@H]3C[C@H](C(=O)N4CCC(C)CC4)O[C@H]3C2)no1	1.91%
Cc1[nH]c2ccccc2c1-c1ccnc(NCCN2CCOCC2)n1	7.28%
c1cnnc(N2CCCC2CNc2nc3ccccc3o2)c1 (stereo not given)	-3.6%
COc1ccc(NC(=O)Cn2nc(C)ccc2=O)cc1OC	-0.697%
c1cnn(CCNCc2csc(-c3ccsc3)n2)c1	-3.52%
c1ccc2sc(N3CCOC(Cn4cccn4)C3)nc2c1 (stereo not given)	6.21%
Cn1nc2c(cc1=O)CN(CC(=O)Nc1ccc(Cl)cn1)CC2	48.3%
CNS(=O)(=O)c1cccc(CNc2cc(C(F)(F)F)ccn2)c1	-2.24%
Cc1nc(C)n(C2CCCN(C(=O)c3ccc(NC4CC4)nc3)C2)n1 (stereo not given)	-1.66%
